Source: the supplement of paper PMC11417369
In all, about 25,000 sequences were measured (“ln(normalized median fluorescence intensity)”: median about 6.7, highest 2% from about 10 on). The list comes from a sample in which the highest values are over-represented; it also holds similar and randomly drawn sequences.

tested on: PfHDP1 homeodomain (GST-tagged); assay: gcPBM binding intensity (ln(normalized median fluorescence intensity)); higher = stronger DNA binding
Outline: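 After 1 h on an Agilent 4 × 180k array of primer-extended double-stranded 36-bp intergenic genomic probes and negative controls, bound GST-tagged P. falciparum DNA-binding domains were detected with Alexa488 anti-GST antibody and scanned at 488 nm. The domains had been expressed in E. coli, and binding took place in 1× PBS with 1% milk, 0.2 mg/ml BSA, 0.5% salmon testes DNA and 0.03% Triton X-100. Binding intensity is the highest Masliner-normalised natural-log median intensity across replicate spots of either probe orientation.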

Point of comparison: TTACAATAAATTATAGTGCAATATTTTATTTAATAT, “gcPBM binding intensity (ln)” value 10.6. Against it:
- ACAAATAAGTTTTGTAGTACTGTGTATATATATATA [XGTACX_site6901] — lower, 8.95
- ATTTTTTTCTTAGGAGTGCACTTATATTTATTTTAT — lower, 10.3
- ATCATATTTTTATGTGTGCACTTTTTTTTTTTTTTT [GTGCAC_site9555] — lower, 8.73
- TTTTTATTTTCATATGTGCACTTATATATATATATA — lower, 10.2
- ATATATTTTATATGTGTGCACTATATATATATATAT — higher, 10.8
- TTTATATTCTTAAGTGTGCACTATATATATATATAT [GTGCAC_site9719] — lower, 10.5
- TAATTATTCTATTAAGTGCATATATTTTTAAAAAGA — lower, 9.39
- TGAATAAATATATATACACACCCATATATATATATA [CACACA_site8833] — lower, 9.21
- AAAAGAAGATAATACAGTACAGAATAATATAAAATA [XGTACX_site5962] — lower, 6.51
- TTCTGTATATAGTGTGCACACAATTAAAAAAAAAAA [CACACA_site8400] — higher, 10.8
- TTTTTTTTTCTGTATACACACAAAATTTATTTTTTA [CACACA_site2873] — lower, 6.68
- TAAAATATATTTTTCTGTACACAAAAATATATTAAA [XGTACX_site2813] — lower, 6.24
- TATGTATATATATTAACACACAAAAAAAAAAAAAAA [CACACA_site1812] — lower, 6.2
- ATATTTAAAAATATAGTGCAATTATTCTAATGTGTT — lower, 8.89
- TTCTGTATAATATAAAAACAAAAATTAAATTAAAAC [CACACA_negctrl_site81] — lower, 6.43
- TTCTGTATACGGTGTGCACACAATTAAAAAAAAAAA [CACACA_site1416] — higher, 10.8
- TTTTCTGTATATTGTGTGCACACAATTAACAAAAAA [GTGCAC_site9817] — the same, 10.6
- ATAAAATATAAAAACGCACACAATTATAAGGGTGTA [CACACA_site177] — lower, 6.96
- TTTTTATGTGTATATTATTACATTTACATCTTTAAC [CACACA_negctrl_site1676] — lower, 6.64
- ATTATTACTTTTTGAGTGCACATACACACAGACATA — lower, 10
- ATAATAAAATGGAGAGTGCATACATGTTTATTTTAT — lower, 7.7
- AAATTATGAACATATTGTACATATATATATATATAT [XGTACX_site8269] — lower, 9.41
- ATTTAAGATTTAATCACACACATATATATTATATAC [CACACA_site2907] — lower, 6.55
- TGCAATTTAATATGAGTGCATATATTGAGAAAATAC — lower, 9.36
- AATGGGGAAGGTTCTACACACAACGCAAATGCCTTA [CACACA_site2758] — lower, 6.41
- TCCCTTAATTTTGTGTGTACATATAATATATTTTTA [XGTACX_site2789] — lower, 6.76
- TGTGCACATAATTAGTGTACATTTTTTATTTAGACA [XGTACX_site317] — lower, 10.1
- AGACCTTTAATTTGTGTGCACATAATTAGTGTACAT [GTGCAC_site9434] — higher, 10.7
- AAAAAAAAAAAAAACACACACATATAATATATTTAA [CACACA_site1337] — lower, 6.35
- AAACAATAAAAGATTACACACATATATAGCATATAT [CACACA_site1698] — lower, 6.82
- ATATATATATATATATGTACATACATACATAGAACT [XGTACX_site2214] — lower, 9.21
- TTTTATTTTTAAAATTGTACATTATTATTGTTATTT [XGTACX_site1439] — lower, 6.3
- ATATCTTATAATACGGTGCACTTGACATGAACAACT [GTGCAC_site9987] — lower, 10.3
- CCTTTCCTTTTATAAGTGCATATAACAAATGTATAC [GTGCAC_site9872] — lower, 8.03
- ATAATGAACAAAGTAGTGCACTTTCCTTATCTTTTC — higher, 10.7
- AAATGTGAACTATAATAATTTCAACGTCTGATATAA [TGCATGCA_negctrl_site440] — lower, 5.94
- TTGAACTCTCTTACGCGTACGTGTTATTATGAAAAT [XGTACX_site6265] — lower, 6.73
- TTTTTCATAAAACACACACACAAAAATAATGTGGAA [CACACA_site3687] — lower, 6.56
- TTTCAAATGGAATGTGTGCACATAAATGTAAATAAA — higher, 10.8
- TTTCAAAATGTGTAAAATAAAAATAATATCATTACA [TGCATGCA_negctrl_site521] — lower, 6.42
- AAAAAAAAAAAAGGCACACAAACATATGTAGACATA [CACACA_site2284] — lower, 6.61
- ATAATAAAATAAATCACACATAATATAATGTAATAT [CACACA_site6144] — lower, 6.49
- AAAAAAAAATCAAAATGTACTTATTTTTATAATAAT [XGTACX_site4712] — lower, 6.31
- AAGATTAAACATTGCACACAAAAACATATTTTCTAT [CACACA_site530] — lower, 9.7
- TTTTCTATAAGATTTGCACACAACTTATTCTATTAA [CACACA_site3752] — the same, 10.6
- AAGATTAAAAATTGCACACAAAAATATATTTTCTAT [CACACA_site1305] — lower, 9.78
- TTTTTTTTTTTCAATAGTACTTTCCATTTACATATA [XGTACX_site3889] — lower, 6.32
- TGAACTCATAGGAAAACACACATATGTGTAATATAT [CACACA_site4267] — lower, 7.27
- TGAACTCATAGGAAAACACACATATGGGTAATATAT [CACACA_site187] — lower, 6.78
- TGAACTCATAGGAAAACACACATATGTGCAATATAT [CACACA_site6231] — higher, 11.3
- CTATTTTTATATTATTGTACGTTGTTATTATATATA [XGTACX_site1469] — lower, 6.79
- CACTAATATATATACAGTACATAATAAAGTATATAA [XGTACX_site6875] — lower, 6.16
- TTGGGTATTTTGTGCGCACACACATGCAAAAAGAAA [CACACA_site8299] — lower, 9.63
- TGTCCAATTTATTGTGCACACCTCAAAAGTGGGTAA [CACACA_site3826] — higher, 11.1
- AATGCACAGCTCTTAGGCAAAAGTGGGTATTTACAC [GTGCAC_negctrl_site579] — lower, 8.63
- TTTTTTTCTAATTATGCACACATATCAAAATATTCA [CACACA_site8886] — lower, 10.2
- ATACATGTTTTATGTGCACACAAAGTTGTTATGAGG [CACACA_site4032] — higher, 10.8
- ACATGTTTTATGTGCACACAAAGTTGTTATGAGGTT [CACACA_site4031] — higher, 10.7
- TAGTTGCACATGTATACACACAAAAAATATTTTATG [CACACA_site475] — lower, 10.4
- TTTATGAAATGTTGCACACAAAAAACAACATGTTTT [CACACA_site1440] — lower, 9.63
- TATTTTATATGAGGCACACAAATTTTAATTGTTATT [CACACA_site725] — lower, 5.99
- ATTTTATGAAATGTTGCACACAAAAAACAACATGTT [CACACA_site8408] — lower, 9.69
- TCTTCATAAAAATAAAGTACATTATATATATAAATA [XGTACX_site3775] — lower, 6.37
- AAAAAATAGAATATGGGTACTAAAAAGATACAAACA [XGTACX_site4464] — lower, 6.84
- AAGTTTAAAGGAATTACACAAACAAGCAAATATATA [CACACA_negctrl_site857] — lower, 6.92
- TCATTAATCAGGTATGCATGCATAACTATTAAAAAT [TGCATGCA_site90] — lower, 6.46
- ACAATTTTATTTAAAGTGCATGTAAAATTAAAACTT — lower, 7.44
- AAAAAACTATTATGTGCATGCACAAGTCAGGTAAAT [TGCATGCA_site791] — higher, 11.3
- ATAAAAATATAAACATGTACATAAAAATCTATATAT [XGTACX_site405] — lower, 6.72
- TTTCATTTGTCGTTATGTACTTATTAAATATTATTA [XGTACX_site7709] — lower, 6.92
- TTAATACATATATATATATTATATATATATATATAT [TGCATGCA_negctrl_site177] — lower, 8.89
- ATATATCATATTATAGTGCATTTATAATAATATTAT — lower, 8.51
- ATATATATATTTATAGTGCATTTATATTAAAATATC [GTGCAC_site9818] — lower, 8.5
- ATATTTTATATAATAGTGCAAATAATATTAAATAAT — lower, 9.78
- CTTAAAATATATTTAGTGCATATACTAATATATTAT — lower, 8.9
- TTCTAAAATTATATAGTGCAATTATATTAATTTTTC — lower, 8.98
- ATTTTCTTTTCCATAGTGCAATATAATTATCCATCA [GTGCAC_site9547] — higher, 10.9
- ATGATATATTTAATAGTGCACTAATTAAAATTATTA [GTGCAC_site9418] — higher, 10.8
- TTATATAATTTAATAGTGCAATTATATTAATTTTTC — lower, 8.66
- TATATATATATATATATATATATATATATAATATTA [XGTACX_negctrl_site558] — lower, 9.37
- TGGAGGATAGTTCACAGTACCCAGTAACTCTACGGA [XGTACX_site4930] — lower, 6.22
- TATATATATATAATTGCACACATCAAGTTTGATGTT [CACACA_site1288] — lower, 9.99
- CAAAATGATATGACAACACACAACCTATAGTAAGAC [CACACA_site1287] — lower, 6.91
- ATCATCCAAGATCTTACACACATATTAAATAAATAA [CACACA_site1473] — lower, 6.66
- AGGCCTTTTAGTATTTCACACACGTAAATGTGTATA [CACACA_site8284] — lower, 6.43
- GGAATATATATACATACACACATATATATATATATA [CACACA_site1666] — lower, 9.32
- TTGTTCTAATATATTGCACACGTAAAAATATAGGTA [CACACA_site8195] — lower, 10.1
- TACGTAAATTCTAATACACACTATAGGATATTCTGC [CACACA_site7248] — lower, 6.41
- GTTCTAATATATTGCACACGTAAAAATATAGGTAAT [CACACA_site886] — the same, 10.6
- GGAAAAAATATATGCACACCCCCCAAAAAAAAAAAA [CACACA_site2222] — lower, 9.67
- TGGGAAAAAATATATGCACACCCCCCAAAAAAAAAA [CACACA_site8696] — the same, 10.6
- AAAAAAAAAAAACACACACACACACCCAAATATATA [CACACA_site150] — lower, 6.84
